Test results: PubChem BioAssay
Calls of active or inactive are those of the source.

What was measured:
[1] = E. coli DRC41 culture turbidity changes, primary screen, E. coli filamentation inducer project, strain DRC41, OD650, 48 h (AID 1152);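 further: E. coli MC1000 strain DRC41 lacking acrAB efflux pump and sulA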; conditions: E. coli DRC41 (acrAB sulA), higher = more signal, called active from +8 up or from −8 down
[2] = small-molecule binders of probe aLefty1, primary screen, biochemical, small-molecule microarray, 635/667 nm fluorescence (AID 1153); conditions: higher = more signal;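 further: score merges spot fluorescence with signal-to-noise ratio from the scanned slide images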
[3] = PSAC antagonists in infected red cells, primary screen, cell-based, P. falciparum Indochina, OD700, 1 h (AID 1154); conditions: P. falciparum Indochina infected RBC osmotic lysis, higher = more signal, called active from +8 up or from −8 down
[4] = PSAC antagonists in infected red cells, primary screen, cell-based, P. falciparum Indochina, OD700, 2 h (AID 1155);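 further: lysis reports solute entry through the parasite surface anion channel PSAC; channel blockers reduce lysis of infected cells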; conditions: P. falciparum Indochina infected erythrocytes, osmotic lysis OD700; higher = more signal, called active from +8 up or from −8 down
[5] = osmotic lysis modulators in infected erythrocytes, primary screen, PSAC antagonist project, cell-based, P. falciparum Indochina, OD700, 3 h (AID 1156); conditions: higher = more signal, called active from +8 up or from −8 down
[6] = PSAC antagonists in infected red cells, primary screen, cell-based, P. falciparum Indochina, OD700, 18 h (AID 1157); conditions: P. falciparum Indochina infected erythrocytes, osmotic lysis OD700, 18 h; higher = more signal, called active from +8 up or from −8 down
[7] = modulators of S6 phosphorylation in cells, primary screen, cell-based, A549, cytoblot, luminescence, serum-stimulated (AID 1158); conditions: A549 phospho-S6 cytoblot, 5 h, higher = more signal;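 further: serum-stimulated A549 lung adenocarcinoma cells; signal is phosphorylated S6 detected by cytoblot immunostaining with HRP secondary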
[8] = molecular target: NADPH oxidase 2 (Homo sapiens) (UniProt P04839); assay: NOX2-dependent H2O2 signal modulators, primary screen, NOX inhibitor project, cell-based, HEK293-NOX2, PMA-stimulated, Amplex Red fluorescence (AID 1159); conditions: 45 min, higher = more signal, called active from +8 up or from −8 down; further: test concentration not given here
[9] = molecular target: NADPH oxidase 4 (Homo sapiens) (UniProt Q9NPH5); assay: NOX4-dependent H2O2 signal modulators, primary screen, NOX inhibitor project, cell-based, HEK293-NOX4, tetracycline-induced, Amplex Red fluorescence (AID 1160); conditions: 45 min, higher = more signal, called active from +8 up or from −8 down
[10] = molecular target: NADPH oxidase 5 (Homo sapiens) (UniProt Q96PH1); assay: NOX5-dependent H2O2 signal modulators, primary screen, NOX inhibitor project, cell-based, HEK293-NOX5, Amplex Red fluorescence (AID 1161); conditions: HEK293-NOX5, ionomycin, 45 min, higher = more signal
[11] = A549 cell viability effects, profiling panel, calcein-AM fluorescence, 48 h, basal (AID 1162); conditions: higher = more signal; further: test concentration not given here
[12] = adipocyte viability effects, profiling panel, cell-based, 3T3-L1 adipocytes, calcein-AM fluorescence, 48 h, basal (AID 1163); conditions: 3T3-L1 adipocytes viability, higher = more signal; further: test concentration not given here
[13] = HepG2 cell viability effects, profiling panel, calcein-AM fluorescence, 48 h, basal (AID 1164); conditions: higher = more signal; further: test concentration not given here
[14] = MM1S cell viability effects, profiling panel, calcein-AM fluorescence, 48 h, basal (AID 1165); conditions: higher = more signal;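 further: viability of MM1S multiple myeloma cells under basal unstimulated conditions; test concentration not given here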
[15] = basal RPMI8226 viability, no added stimulus, profiling panel, cell-based, calcein-AM fluorescence, 48 h, PK04 Diversity Set (AID 1166); conditions: RPMI8226 myeloma viability, higher = more signal;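 further: cells grown under basal conditions without added stimulus; test concentration not given here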
[16] = basal HepG2 mitochondrial membrane potential changes, profiling panel, cell-based, JC-1 fluorescence, 24 h, 100 nL compound (AID 1167); conditions: higher = more signal; further: test concentration not given here
[17] = basal 3T3-L1 adipocyte mitochondrial potential changes, profiling panel, cell-based, JC-1 fluorescence, 3T3-L1 adipocytes, 24 h, 100 nL compound (AID 1168); conditions: JC-1 mitochondrial fluorescence, higher = more signal, called active from +8 up or from −8 down; further: test concentration not given here
[18] = basal RPMI8226 mitochondrial membrane potential changes, profiling panel, cell-based, JC-1 fluorescence, 24 h, 100 nL compound (AID 1169); conditions: RPMI8226 myeloma, JC-1 mitochondrial potential fluorescence, higher = more signal; further: test concentration not given here
[19] = basal MM1S mitochondrial membrane potential changes, profiling panel, cell-based, JC-1 fluorescence, 24 h, 100 nL compound (AID 1170); conditions: higher = more signal; further: test concentration not given here
[20] = A549 lung cancer cell viability effects, profiling panel, resazurin fluorescence, 24 h, PK04 Diversity Set (AID 1171); conditions: higher = more signal, called active from +8 up or from −8 down; further: test concentration not given here

NADPH oxidase 2 (Homo sapiens), sequence (P04839 whole entry, looked up): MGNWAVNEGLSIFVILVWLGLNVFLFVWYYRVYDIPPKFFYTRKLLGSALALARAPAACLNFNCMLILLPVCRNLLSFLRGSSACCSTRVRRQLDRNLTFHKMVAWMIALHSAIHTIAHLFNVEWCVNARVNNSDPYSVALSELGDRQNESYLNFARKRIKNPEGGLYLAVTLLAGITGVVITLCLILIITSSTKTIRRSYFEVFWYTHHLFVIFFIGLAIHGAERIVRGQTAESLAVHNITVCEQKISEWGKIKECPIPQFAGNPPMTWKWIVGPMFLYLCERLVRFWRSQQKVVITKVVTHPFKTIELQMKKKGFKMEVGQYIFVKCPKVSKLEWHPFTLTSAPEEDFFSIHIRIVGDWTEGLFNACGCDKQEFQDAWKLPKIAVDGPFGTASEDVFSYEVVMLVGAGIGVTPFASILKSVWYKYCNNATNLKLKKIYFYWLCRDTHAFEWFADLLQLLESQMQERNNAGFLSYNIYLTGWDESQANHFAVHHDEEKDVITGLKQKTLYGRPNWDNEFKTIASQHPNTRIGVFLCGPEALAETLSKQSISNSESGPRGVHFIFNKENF
NADPH oxidase 4 (Homo sapiens), sequence (Q9NPH5 whole entry, looked up): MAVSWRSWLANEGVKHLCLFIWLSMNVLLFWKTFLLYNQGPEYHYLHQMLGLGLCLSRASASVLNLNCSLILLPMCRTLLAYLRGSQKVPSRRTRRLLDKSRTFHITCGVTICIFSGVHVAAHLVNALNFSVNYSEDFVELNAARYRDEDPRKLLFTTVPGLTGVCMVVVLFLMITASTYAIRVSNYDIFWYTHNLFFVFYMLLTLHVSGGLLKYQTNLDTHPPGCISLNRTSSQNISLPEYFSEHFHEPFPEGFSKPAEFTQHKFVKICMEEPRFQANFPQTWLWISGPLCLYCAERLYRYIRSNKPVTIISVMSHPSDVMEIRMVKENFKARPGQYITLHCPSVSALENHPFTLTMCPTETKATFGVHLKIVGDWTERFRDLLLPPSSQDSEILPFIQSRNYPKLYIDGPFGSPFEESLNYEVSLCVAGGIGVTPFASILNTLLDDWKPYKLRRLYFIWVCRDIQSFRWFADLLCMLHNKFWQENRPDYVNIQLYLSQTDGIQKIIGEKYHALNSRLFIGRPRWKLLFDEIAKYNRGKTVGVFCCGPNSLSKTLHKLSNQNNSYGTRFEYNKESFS
NADPH oxidase 5 (Homo sapiens), sequence (Q96PH1 whole entry, looked up): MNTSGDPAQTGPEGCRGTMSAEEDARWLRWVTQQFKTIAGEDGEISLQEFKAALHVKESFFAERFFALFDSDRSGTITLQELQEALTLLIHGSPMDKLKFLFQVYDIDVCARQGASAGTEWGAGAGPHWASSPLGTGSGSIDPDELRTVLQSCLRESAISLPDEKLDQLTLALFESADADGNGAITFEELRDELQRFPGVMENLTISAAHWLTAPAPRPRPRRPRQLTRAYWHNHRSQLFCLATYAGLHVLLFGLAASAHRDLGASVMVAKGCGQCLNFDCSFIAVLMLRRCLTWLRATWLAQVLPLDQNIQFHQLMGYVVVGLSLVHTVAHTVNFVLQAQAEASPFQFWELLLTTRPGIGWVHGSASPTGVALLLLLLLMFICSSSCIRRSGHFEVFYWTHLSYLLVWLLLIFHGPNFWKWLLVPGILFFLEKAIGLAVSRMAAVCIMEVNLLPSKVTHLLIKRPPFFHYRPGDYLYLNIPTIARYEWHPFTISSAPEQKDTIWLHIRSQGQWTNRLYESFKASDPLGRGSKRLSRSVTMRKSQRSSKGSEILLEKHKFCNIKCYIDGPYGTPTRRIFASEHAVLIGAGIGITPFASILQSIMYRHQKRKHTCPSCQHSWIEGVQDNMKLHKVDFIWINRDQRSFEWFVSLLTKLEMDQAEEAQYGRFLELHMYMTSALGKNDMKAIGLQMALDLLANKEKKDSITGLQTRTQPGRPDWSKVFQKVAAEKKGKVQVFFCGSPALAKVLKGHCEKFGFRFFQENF

SMILES | z-score [1] | composite z-score [2] | z-score [3] | z-score [4] | z-score [5] | z-score [6] | z-score [7] | z-score [8] | z-score [9] | z-score [10] | z-score [11] | z-score [12] | z-score [13] | z-score [14] | z-score [15] | z-score [16] | z-score [17] | z-score [18] | z-score [19] | z-score [20]
CC(C)c1ccc(NN2C(C(O)c3ccco3)C=CC3C(=O)N(c4ccccc4)C(=O)C32)cc1 (stereo not given) | -0.302 (inactive) | 0.409 | 6.96 (inactive) | 1.93 (inactive) | 0.626 (inactive) | 1.29 (inactive) | -0.694 | -1.67 (inactive) | -1.95 (inactive) | -1.88 | 0.983 | -1.49 | 0.842 | -0.155 | -0.166 | -1.14 | -0.473 (inactive) | 0.473 | -0.921 | -0.635 (inactive)
[N-]=[N+]=Nc1ccccc1C[C@@]1(C(=O)O)N=C(c2ccc(OCCCO)cc2)O[C@@H]1c1ccccc1 | -0.265 (inactive) | 0.273 | 17.7 (active) | 1.37 (inactive) | -1.14 (inactive) | 0.245 (inactive) | -0.405 | -0.135 (inactive) | 1.27 (inactive) | 1.24 | -0.0649 | -0.532 | -0.222 | -1.78 | -1.26 | -1.65 | -0.0754 (inactive) | 0.00697 | -0.187 | 0.293 (inactive)
O=C1OC[C@@H](c2ccccc2)N2CC(/C=C/c3ccccc3)=CC12 (stereo not given in full) | -0.107 (inactive) | -0.469 | 18.1 (active) | 3.85 (inactive) | 2.22 (inactive) | 1.55 (inactive) | -0.126 | 0.724 (inactive) | -0.598 (inactive) | 0.967 | -0.488 | -0.125 | -0.255 | -0.0482 | -0.267 | -0.251 | 0.291 (inactive) | -0.306 | 0.00388 | 1.05 (inactive)
COc1cc(CO)cc(I)c1O[C@H]1C=C(C(=O)NCCO)C[C@@H](N(Cc2ccc(F)cc2)C(=O)C2CCCO2)[C@@H]1O (stereo not given in full) | 3.54 (inactive) | -0.147 | 1.92 (inactive) | 0.581 (inactive) | 1.03 (inactive) | 0.23 (inactive) | -0.0981 | 0.0499 (inactive) | 0.93 (inactive) | 0.73 | 0.656 | 0.284 | 0.364 | 0.87 | 0.577 | 1.04 | 0.195 (inactive) | -0.899 | 0.578 | -0.409 (inactive)
Cc1c(NC(=O)/C(C#N)=C/C=C/c2ccccc2[N+](=O)[O-])c(=O)n(-c2ccccc2)n1C | 0.56 (inactive) | -0.184 | 2.91 (inactive) | 0.548 (inactive) | 0.681 (inactive) | 0.0839 (inactive) | -0.243 | -0.235 (inactive) | 0.0287 (inactive) | 0.657 | -1.22 | -0.355 | -1.71 | -3.09 | -2.1 | -1.76 | -0.0694 (inactive) | -0.588 | -0.994 | -1.43 (inactive)
NC(=O)NCC#Cc1ccc2c(c1)[C@]1(C(=O)N2)[C@H](c2ccc(O)cc2)N2[C@H](c3ccccc3)[C@H](c3ccccc3)OC(=O)[C@H]2[C@@H]1C(=O)Nc1nc2ccccc2s1 | 0.589 (inactive) | 0.127 | 3.28 (inactive) | 2.86 (inactive) | 0.904 (inactive) | 2.09 (inactive) | 0.0298 | 0.0666 (inactive) | -1.01 (inactive) | 0.17 | 0.421 | 1.17 | 0.157 | -0.168 | 0.496 | -3.24 | 0.352 (inactive) | -1.16 | -2.12 | 0.754 (inactive)
CN(C)CCCN1C(=O)[C@@]2(c3ccc([N+](=O)[O-])cc3)CC(=O)N(CC34CC5CC(CC(C5)C3)C4)[C@@H]2c2ccc(CO)cc21 | 0.388 (inactive) | -0.0662 | 2.1 (inactive) | -0.451 (inactive) | 1.27 (inactive) | -0.405 (inactive) | 0.299 | -2.29 (inactive) | -0.0839 (inactive) | 1.56 | 2.86 | 0.338 | 0.28 | -0.18 | 0.621 | 0.474 | 1.38 (inactive) | -0.0069 | 0.41 | -0.928 (inactive)
O=C1OCCC=C[C@H]2OC34C=CCN(c5ccc(Cl)cc5)C(=O)[C@H]3N(CCCCCO)C(=O)[C@@H]4C12 (stereo not given in full) | 1.81 (inactive) | 0.211 | 2.21 (inactive) | 0.355 (inactive) | 1.63 (inactive) | 0.795 (inactive) | 0.0411 | 1.69 (inactive) | 0.747 (inactive) | 2.35 | 0.657 | 0.0279 | 1.11 | 1.54 | -0.579 | 0.989 | 1.14 (inactive) | 0.211 | 0.0628 | 1.03 (inactive)
